This note sets out measurements from PubChem BioAssay (NCATS).

SMILES strings stand for the structures. Where “and” joins values, the source holds several entries; their conditions need not be identical. Identical values can stand only once. Records with an inconclusive call do not appear. Calls of active or inactive are those of the source. Unless noted, calls follow the shape of the dose curve; as a rule, active = well fitted curve in the direction sought with a large enough effect; inconclusive = small, poorly fitted or top-dose-only effect, or another doubt; inactive = no such curve, though single readings can be large; an effect the other way counts as inactive or inconclusive.

In assay [1] the target is Arylsulfatase A (Homo sapiens) (UniProt P15289). The assay can be described thus: qHTS screen for enhancers of Arylsulfatase A (ASA1): LOPAC Validation Assay (AID 720538). As to conditions: outcome: dose series up to 57.5 µM. In outline:
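Read-out: fluorescence at Ex=525/Em=598 nm after 1N NaOH final stop. Patient fibroblasts carrying ASA-I179S had 48h compound exposure, then 14h room-temperature pNCS hydrolysis (0.5mM final) in lysis buffer. Signal increase = enhanced activity.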

Assay [2] in a line: qHTS for compounds that reverse cellular toxicity of Amyloid beta (A-beta) peptide in yeast: LOPAC Validation Assay (AID 720559).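 Also: plate controls were DMSO for no effect and equimolar ferric chloride plus clioquinol rescue for full effect.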 The procedure, abridged: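 OD600 growth readout after 48 hr at 30 C; A-beta-toxic yeast plus pinned compounds in medium. Normalization: DMSO = negative, equimolar FeCl3 + clioquinol = positive.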
Assay [3] can be described thus: qHTS for Activators of Parkin Expression: LOPAC Validation Assay (NLuc Reporter) (AID 720572). The procedure, abridged:
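NLuc signal, read 10 min after reagent and following a prior FLuc read, is normalized to DMSO (0) and positive controls (100%). Cells: neuronal Parkin-promoter coincidence reporter line; compounds tested 7-point, 24 h, 37 C, 5% CO2.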

The nature of assay [4]: qHTS for Activators of Parkin Expression: LOPAC Validation Assay (FLuc Reporter) (AID 720573). In outline: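 FLuc luminescence read-out from a neuronal line expressing a Parkin-promoter-driven coincidence reporter. Cells treated 24 h at 37 C, 5% CO2 with compounds at 7 concentrations; signal increase normalized to DMSO and positive control.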
The target in assay [5] is T1, Hexokinase-4 (Homo sapiens) + Glucokinase regulatory protein (Homo sapiens) (UniProt P35557+Q14397). The assay can be described thus: qHTS assay for inhibitors of recombinant human GCK-GKRP interaction: Diaphorase-coupled assay (AID 743205). The procedure, abridged: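 Resorufin fluorescence (525/590 nm), read each minute over 30 min, reports GCK activity coupled via G6PDH and diaphorase. Reaction: 10 nM GST-GCK, 10 nM FLAG-GKRP, 5 mM glucose, 0.4 mM ATP, 0.15 mM NADP+, 0.1 mM resazurin.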

For assay [6], the target named is T1, Hexokinase-4 (Homo sapiens) + Glucokinase regulatory protein (Homo sapiens). The assay can be described thus: qHTS assay for inhibitors of recombinant human GCK-GKRP interaction: ADP-Glo assay (AID 743206).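 Also: plate controls were DMSO plus enzyme for no effect and no enzyme for full effect.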 The procedure, abridged: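 Pin-transferred compounds meet a 15 nM GST-GCK/15 nM FLAG-GKRP/2 uM S6P mix (dispense concentrations). ATP is then added to 0.4 mM final with 5 mM glucose, and the reaction runs 60 min at room temperature. ADP is quantified luminescently.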

The target is the same in assay [7]. As to the kind of experiment: qHTS assay for inhibitors of recombinant human GCK-GKRP interaction: HTRF assay (AID 743207).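 Also: 0% = DMSO with GCK present and -100% = DMSO wells lacking GCK.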 In outline:
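HTRF read-out (ex 320 nm; 615/665 nm emission) after 60 min RT equilibration of 5 nM GST-GCK, 5 nM FLAG-GKRP, 2 uM S6P, compound and anti-FLAG/anti-GST detection antibodies; signal normalized between DMSO wells with and without GCK.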

Assay [8] can be described thus: qHTS Assay for Identifying Gametocytocidal Compounds (AID 743244). Also: potency is read from the fitted curve at half-maximal effect.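 As to max response: % is scaled to controls: 0 for no effect and ±100 for the full control effect; actives lower the fluorescent signal which means gametocytes are killed.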 As to conditions: P. falciparum 3D7 stage III-V gametocytes, alamarBlue, 72 h; max response: stronger effect = lower value. The procedure, abridged: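 A resazurin-based viability read-out was applied to mature P. falciparum gametocytes: 72 h compound treatment, then 24 h dye incubation, with falling fluorescence signalling gametocytocidal effect.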

Assay [9] can be described thus: qHTS profiling of the MIPE4 collection as inhibitors of Plasmodium falciparum (3D7) proliferation (AID 743344; call rule not given here). As to conditions: P. falciparum 3D7 in erythrocytes, SYBR Green DNA fluorescence, 72 h; at 28.5 µM (top of the series) unless noted. The procedure, abridged: (§1)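 Parasite DNA was quantified by SYBR Green I fluorescence (ex 485, em 535 nm) after overnight lysis in saponin/Triton buffer at room temperature. Cultures at 0.3% parasitemia and 2.5% hematocrit were first exposed to compound for 72 h at 37 C; signals were normalised to artemisinin (0.29 uM) and vehicle wells.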

A short description of assay [10]: qHTS profiling of the MIPE4 collection as inhibitors of Plasmodium falciparum (DD2) proliferation (AID 743345; call rule not given here). To be noted: P. falciparum Dd2 in erythrocytes, SYBR Green DNA, 72 h; at 28.5 µM (top of the series) unless noted. The procedure, abridged:
as §1

Assay [11] in a line: qHTS profiling of the MIPE4 collection as inhibitors of Plasmodium falciparum (DD2) proliferation (Rep 2) (AID 743346; call rule not given here). As to conditions: P. falciparum Dd2 in erythrocytes, SYBR Green DNA, 72 h; at 28.5 µM (top of the series) unless noted. The procedure, abridged: as §1
Assay [12] in a line: qHTS profiling of the MIPE4 collection as inhibitors of Plasmodium falciparum (HB3) proliferation (AID 743347; call rule not given here;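 also: plate controls were DMSO vehicle wells for no effect and artemisinin wells for full effect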). As to conditions: P. falciparum HB3 in erythrocytes, SYBR Green DNA, 72 h; at 28.5 µM (top of the series) unless noted. The procedure, abridged: as §1
Assay [13] can be described thus: qHTS assay for small molecule agonists of the antioxidant response element (ARE) signaling pathway measured by Nrf2-dependant transcriptional activity (AID 720636; active = well fitted curve in the direction sought with a large enough effect in the repeat runs; an effect the other way counts as inactive or inconclusive;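 also: HepG2 cells with an ARE-driven luciferase reporter; % of control where 0% means no effect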). The procedure, abridged:
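First, ARE-luc HepG2 cells attached for 6 hr at 37 C in 1% dialyzed FBS medium. Next, compound or DMSO was added and incubated 16 hr. Finally, ONE-Glo reagent was added and luminescence measured after 30 min.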

The nature of assay [14]: qHTS assay for small molecule antagonists of the retinoid-related orphan receptor gamma (ROR-gamma) signaling pathway - cell viability counter screen (AID 720652; active = well fitted curve in the direction sought with a large enough effect in the repeat runs; an effect the other way counts as inactive or inconclusive;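 also: compound exposure lasted 16 hr before ATP read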; also: potency is read from the fitted curve at half-maximal effect). The procedure, abridged:
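Steps: seed CHO cells bearing TET-inducible ROR and ROR response element-luciferase; rest 5 hr at 37 C; add compound, then doxycycline; incubate 16 hr; add CellTiter-Glo and read luminescence as ATP-based viability.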

Assay [15] in a line: qHTS assay for small molecule agonists of the antioxidant response element (ARE) signaling pathway measured by Nrf2-dependant transcriptional activity - cell viability counter screen (AID 720653; active = well fitted curve in the direction sought with a large enough effect in the repeat runs; an effect the other way counts as inactive or inconclusive; also: potency is read from the fitted curve at half-maximal effect; as to max response: % is scaled to controls: 0 for no effect and ±100 for the full control effect). As to conditions: ARE-bla HepG2 viability, CellTiter-Glo ATP luminescence, 16 h; max response: stronger effect = lower value. In outline:
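ARE-bla HepG2 cells treated with compounds for 16 h at 37C; this counter screen measures viability as intracellular ATP by CellTiter-Glo luminescence after 30 min at room temperature.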

A short description of assay [16]: qHTS assay for cell viability of HEK293 cells (AID 743288). Also: nearly all actives have a fitted effect of over 50% in size. Also: potency is read from the fitted curve at half-maximal effect. As to max response: % is scaled to controls: 0 for no effect and ±100 for the full control effect. To be noted: ATP luminescence (CellTiter-Glo), 18 h; max response: stronger effect = lower value. In outline: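 ATP luminescence (CellTiter-Glo) reports metabolically competent cell number after parental HEK293 cells, 2,000/well, were treated with DMSO-dissolved compounds for 18 h at 37 C; reagent incubation 30 min, room temperature.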

Assay [17] is described as follows: qHTS assay for cell viability of the p53RE-bla HCT-116 cell line (AID 743292). Also: nearly all actives have a fitted effect of over 55% in size. Also: potency is read from the fitted curve at half-maximal effect. In outline: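 Quantitative high-throughput format: compounds in DMSO were pinned onto p53RE-bla HCT-116 cells (4,000/well) and incubated 16 h at 37 C. Total intracellular ATP, read by CellTiter-Glo luminescence, reflects viable cell number.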
Assay [18] can be described thus: qHTS profiling for inhibitors of Plasmodium falciparum (3D7) proliferation (AID 743322).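 Also: infected erythrocytes exposed to compound for 72 h before lysis; 100% = DMSO vehicle wells and 0% = 0.29 µM artemisinin.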 As to conditions: P. falciparum 3D7 proliferation; at 28.7 µM (top of the series). In outline:
as §1

The nature of assay [19]: qHTS profiling for inhibitors of Plasmodium falciparum (DD2) proliferation (AID 743323; call rule not given here). To be noted: lower = more inhibition; at 28.7 µM (top of the series). In outline: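 Parasite proliferation measured via DNA-dye fluorescence, as uninfected erythrocytes lack DNA. Cultures at 0.3% parasitemia and 2.5% hematocrit incubated 72 h with compound; signal scaled between vehicle and 0.29 uM artemisinin wells.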

Sequence of Arylsulfatase A (Homo sapiens) (P15289 whole entry, looked up): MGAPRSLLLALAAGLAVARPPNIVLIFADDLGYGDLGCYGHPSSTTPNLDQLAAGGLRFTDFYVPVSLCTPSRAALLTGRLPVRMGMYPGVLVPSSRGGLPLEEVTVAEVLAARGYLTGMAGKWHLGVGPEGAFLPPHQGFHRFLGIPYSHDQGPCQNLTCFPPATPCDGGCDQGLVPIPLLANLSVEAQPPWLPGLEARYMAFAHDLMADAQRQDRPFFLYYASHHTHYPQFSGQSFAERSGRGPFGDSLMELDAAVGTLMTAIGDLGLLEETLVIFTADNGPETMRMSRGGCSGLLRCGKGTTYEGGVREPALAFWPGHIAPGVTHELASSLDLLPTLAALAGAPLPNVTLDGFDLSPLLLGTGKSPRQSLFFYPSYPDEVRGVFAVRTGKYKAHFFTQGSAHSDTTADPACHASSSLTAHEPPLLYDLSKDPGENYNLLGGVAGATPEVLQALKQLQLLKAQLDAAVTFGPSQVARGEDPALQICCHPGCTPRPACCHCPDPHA
T1 sequence (P35557 whole entry, looked up): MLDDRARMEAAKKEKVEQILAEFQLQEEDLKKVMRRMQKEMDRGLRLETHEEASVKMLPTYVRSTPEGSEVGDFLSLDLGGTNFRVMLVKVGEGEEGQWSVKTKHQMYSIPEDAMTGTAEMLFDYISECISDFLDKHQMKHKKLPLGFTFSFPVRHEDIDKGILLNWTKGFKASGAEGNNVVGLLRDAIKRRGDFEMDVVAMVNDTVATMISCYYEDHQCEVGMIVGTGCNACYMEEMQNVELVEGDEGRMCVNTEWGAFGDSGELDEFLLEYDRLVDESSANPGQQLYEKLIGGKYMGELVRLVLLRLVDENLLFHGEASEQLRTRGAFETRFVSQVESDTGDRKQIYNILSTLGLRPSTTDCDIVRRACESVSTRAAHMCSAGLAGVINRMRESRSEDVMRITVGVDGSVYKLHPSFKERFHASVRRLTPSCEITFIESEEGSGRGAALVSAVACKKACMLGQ
T1 sequence (Q14397 whole entry, looked up): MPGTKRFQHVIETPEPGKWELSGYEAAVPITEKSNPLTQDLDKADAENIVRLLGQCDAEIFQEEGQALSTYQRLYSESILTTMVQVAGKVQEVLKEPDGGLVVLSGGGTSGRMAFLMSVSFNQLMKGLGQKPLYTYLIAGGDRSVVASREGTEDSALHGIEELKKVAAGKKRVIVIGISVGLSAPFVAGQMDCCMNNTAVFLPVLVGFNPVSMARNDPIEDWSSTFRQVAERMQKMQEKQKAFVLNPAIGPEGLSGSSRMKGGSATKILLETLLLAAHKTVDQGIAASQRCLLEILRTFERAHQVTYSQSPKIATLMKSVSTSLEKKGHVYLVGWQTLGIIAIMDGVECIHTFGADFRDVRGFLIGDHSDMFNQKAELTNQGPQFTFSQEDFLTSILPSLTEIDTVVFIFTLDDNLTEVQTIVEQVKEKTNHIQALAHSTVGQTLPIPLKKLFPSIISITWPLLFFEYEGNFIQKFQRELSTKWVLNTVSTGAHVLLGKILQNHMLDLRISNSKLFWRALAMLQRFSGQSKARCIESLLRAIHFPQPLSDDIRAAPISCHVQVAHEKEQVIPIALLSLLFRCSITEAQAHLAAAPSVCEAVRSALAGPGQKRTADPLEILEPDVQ

Consider `CC1CC2C3CCC4=CC(=O)C=C[C@]4(C)[C@@]3(F)[C@@H](O)C[C@]2(C)[C@@]1(O)C(=O)CO` (stereo partly drawn), for which the result in [1], in assay [2], in [3], in assay [4], in [5] and in assay [6] was inactive. Further, the outcome in [7] was inactive. The max response in assay [8] is 8.59% (inactive). Besides, in assay [9], the parasite growth, % of DMSO control worked out at 85.2%. Further, the parasite growth remaining, % of DMSO control (lower = more inhibition) in [10] was found to be 90.6%. The compound further registered a parasite growth, % of control (lower = inhibition) in assay [11] of 85.8%. The same compound registered a growth, % of control in assay [12] of 102%.

With `Cc1nnc(NS(=O)(=O)c2ccc(N)cc2)s1`, the outcome in [13] was inactive. Also, the Potency result in [14] and in [17] was “inactive” each time. Besides, the max response is 4.88% (inactive) in [15], -4.6% (inactive) in assay [8] and 0.46% (inactive) in assay [16]. In [9], this compound had a parasite growth, % of DMSO control of 22.2%. In assay [10], this compound had a parasite growth remaining, % of DMSO control (lower = more inhibition) of 17.6%. This compound yielded a parasite growth, % of control (lower = inhibition) in [11] of 8.26%.

For `COc1cc2nc(N3CCCN(C)CC3)nc(NC3CCN(Cc4ccccc4)CC3)c2cc1OC`, the result in [1], in assay [2], in [3], in [4], in [5] and in assay [6] was inactive. The outcome in [7] was inactive. Also, the Potency in assay [8] was 1.18 µM (active). This compound registered a remaining parasite growth % (stronger effect = lower value) in assay [18] of 0.848%. This compound also yielded an activity, percent of control in assay [19] of 0.575%. In assay [9], this compound returned a parasite growth, % of DMSO control of 4.4%. Also, in assay [10], the parasite growth remaining, % of DMSO control (lower = more inhibition) was determined as 6.59%. Also, the parasite growth, % of control (lower = inhibition) in assay [11] is 7.33%. Further, the growth, % of control in assay [12] worked out at 8.7%.

Turning to `CN(C)c1ccc(C(=C2C=CC(=[N+](C)C)C=C2)c2ccc(N(C)C)cc2)cc1`, the compound was called inactive in assay [13]. Moreover, the Potency in [14] is 10.6 µM (active); in assay [15], 25.1 µM (active) and 12.6 µM (active); in assay [8], 7.08 µM (active); in [16], 14.1 µM (active) and 11.2 µM (active); in assay [17], 25.1 µM (active) and 35.5 µM (active). For the same compound, in assay [9], the parasite growth, % of DMSO control amounted to 2.71%. The same compound had a parasite growth remaining, % of DMSO control (lower = more inhibition) in assay [10] of 5.08%. For the same compound, in [11], the parasite growth, % of control (lower = inhibition) is 6.31%. The growth, % of control in [12] stood at 2.46%.

Regarding `CC1=NN(c2ccccc2)C(=O)C1`, in assay [13], the compound was classed as inactive. For the same compound, the Potency entry in assay [14] and in [17] was “inactive” each time. Besides, the max response in assay [15] is -3.99% (inactive) and -6.22% (inactive); in [8] it was -1.13% (inactive); in assay [16] it was -6.75% (inactive) and -3.56% (inactive). Further, in assay [9], the parasite growth, % of DMSO control amounted to 89.4%. The parasite growth remaining, % of DMSO control (lower = more inhibition) in [10] was determined as 94.6%. In assay [11], the parasite growth, % of control (lower = inhibition) turned out to be 86.2%. The growth, % of control in assay [12] amounted to 103%.

Take `CCN(CC)CCn1c(=O)c(Cc2ccc(OC)cc2)nc2ccccc21`: the outcome in assay [1], in [2], in [3], in assay [4], in assay [5] and in assay [6] was inactive. Further, in assay [7], the result was inactive. In addition, the max response in [8] was -7.99% (inactive). Also, the remaining parasite growth % (stronger effect = lower value) in [18] was 41.3%. Further, the activity, percent of control in [19] is 89.9%. The compound further showed a parasite growth, % of DMSO control in [9] of 206%. This compound came in with a parasite growth remaining, % of DMSO control (lower = more inhibition) in [10] of 46.8%. Moreover, the parasite growth, % of control (lower = inhibition) in assay [11] came to 28.1%.
